Compound activity as filed in PubChem BioAssay.
Hits are enriched below; roughly 1.3% of the tested compounds scored in any of these assays.
TRPV1 potentiator = human TRPV1 potentiation | AID 540277 | TRPV1-expressing cells, Fluo-8 calcium influx, capsaicin EC20 potentiation | 320,000 tested, 0.02% active | potentiation, % at 8.33 µM; in the data active means potentiation above about 80%; inconclusive means between about 30% and that limit; further: 0% is about no effect
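Cells expressing TRPV1 were dye-loaded with Fluo-8 and read kinetically: 10 s baseline, 3 min after compound (agonist portion), then 2 min after EC20 capsaicin (allosteric enhancer portion). Calcium-bound dye fluorescence at 480/520 nm.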
TRPV1 ag = agonists of human vanilloid receptor 1 (TRPV1) | Q8NER1 | TRPV1-expressing cells, Fluo-8 calcium influx, agonist mode | activation, % at 8.33 µM | 320,000 tested, 0.19% active; in the data active means activation above about 80%; inconclusive means between about 30% and that limit; further: 0% is about no effect
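Cells expressing TRPV1 were dye-loaded with Fluo-8 and read kinetically: 10 s baseline, 3 min after compound (agonist portion), then 2 min after EC20 capsaicin (allosteric enhancer portion). Calcium-bound dye fluorescence at 480/520 nm.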
KCNH2 3.1 inh = blocks the human KCNH2 3.1 channel isoform | activity change, % (tested at about 1.8 µM) | 340,000 tested, 0.95% active | U2OS KCNH2 3.1, thallium flux FluxOr; active compounds read low;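 active means maximum activity change below -70%; inconclusive means maximum activity change from -70% to -50%; inactive means maximum activity change above -50%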;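 further: thallium influx rate constant from kinetic fluorescence after stimulation buffer; on the % scale 0 is the no-effect control and ±100 the full control effect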
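Thallium flux read-out: FluxOr dye with Red40 quencher in HBSS/HEPES, 45 min at RT. Rate constants from kinetic reads were normalized to positive and negative DMSO controls. Cells: U2OS virally expressing the 3.1 isoform.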
KCNH2 WT inh = inhibitors of human wildtype KCNH2 potassium channel | 340,000 tested, 0.37% active | U2OS, BacMam KCNH2, thallium flux FluxOr; active compounds read low | Q12809 | activity change, % at 1.84 µM | AID 720551;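 active means maximum activity change below -70%; inconclusive means maximum activity change between -70% and -50%; inactive means maximum activity change above -50%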; further: on the % scale 0 is the no-effect control and ±100 the full control effect
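U2OS cells were transduced with wild-type KCNH2 virus (2.03 x 10^8 / mL) for 4 h at room temperature, then cultured overnight at 37 C. Thallium flux was read with FluxOr dye. Rate constants were normalized to DMSO controls.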
MBNL1-CUG inh = blocks human MBNL1 binding to CUG repeat RNA; Q9NR56; TR-FRET MBNL1-His/biotin-(CUG)12 binding, 665/545 ratio; Potency, µM (highest dose often 57.5 µM), for the others: at the top dose activity change, negative = inhibition, hits mostly inhibitors; 280,000 tested, 0.036% active; active means well fitted inhibition curve with a large enough effect in the signal ratio, with a control signal flat, not every such curve was filed as active; inconclusive means small, poorly fitted or top-dose-only effect, or effect the other way, or a change in a side signal; inactive means no such curve, though single readings can be large or run the other way; the % refers to the signal ratio; further: potency means the concentration at half of the fitted maximal effect; on the % scale 0 is the no-effect control and ±100 the full control effect
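TR-FRET between His-tagged MBNL1 and biotin-(CUG)12 RNA, detected with Tb anti-His antibody (0.055 ng/ul) and streptavidin-XL665 (5 nM), 60 min at room temperature. Compounds titrated 92 nM to 58 uM; 665/545 nm ratio normalized to buffer and complex controls.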
An asterisk follows results filed as active.

`CCn1c(COc2ccccc2)nnc1SCC(=O)NC1CCCCC1` gave TRPV1 potentiator 19, TRPV1 ag -8, KCNH2 3.1 inh -5, KCNH2 WT inh -176* and MBNL1-CUG inh 11%.
Cc1ccc(/C=C(\NC(=O)c2ccc(C)cc2)C(=O)NCCCn2ccnc2)cc1 was read as TRPV1 potentiator 11, TRPV1 ag -1, KCNH2 3.1 inh -95*, KCNH2 WT inh -94* and MBNL1-CUG inh 3%.
`O=C(CN1CCC(C(O)(c2ccccc2)c2ccccc2)CC1)Nc1cc(Cl)ccc1Cl` gave TRPV1 potentiator -12, TRPV1 ag 6, KCNH2 3.1 inh -2, KCNH2 WT inh 11 and MBNL1-CUG inh -9%.
Screening CC(=O)Nc1ccc(NC(=O)C(C)OC(=O)CC2CCCCC2)cc1 (configuration not stated) returned TRPV1 potentiator inconclusive, TRPV1 ag 14, KCNH2 3.1 inh -8 and KCNH2 WT inh 1.
`Cc1ccc(C(=O)NNC(=O)c2ccc(-n3cncn3)c([N+](=O)[O-])c2)cc1` gave TRPV1 potentiator 3, TRPV1 ag 2, KCNH2 3.1 inh 5 and KCNH2 WT inh -4.
Screening O=C(CN(Cc1ccccc1)S(=O)(=O)c1ccccc1)NC1CC1 returned TRPV1 potentiator 3, TRPV1 ag -1, KCNH2 3.1 inh -1, KCNH2 WT inh -159* and MBNL1-CUG inh 2%.
Screening COc1cc(C(=O)COC(=O)C2CCN(c3ccc(C(F)(F)F)cn3)CC2)ccc1OC(F)F returned TRPV1 potentiator -12, TRPV1 ag 5, KCNH2 3.1 inh -79* and KCNH2 WT inh -7.
For CN(CC(=O)Nc1ccc(F)cc1)C(=O)CN1C(=O)NC(CCc2ccccc2)C1=O (configuration not stated) the results were KCNH2 3.1 inh 16 and KCNH2 WT inh 6.
COc1ccc(OCC(O)Cn2c(=N)n(Cc3ccccc3)c3ccccc32)cc1 (configuration not stated) was read as TRPV1 potentiator -10, TRPV1 ag 1, KCNH2 3.1 inh -7, KCNH2 WT inh -1 and MBNL1-CUG inh -2%.
COc1cccc(CNC(=S)Nc2cc(C)ccc2C)c1 was read as TRPV1 potentiator -17, TRPV1 ag inconclusive, KCNH2 3.1 inh 5, KCNH2 WT inh -2 and MBNL1-CUG inh -4%.
For CCCN(CC(=O)Nc1ccccc1C)C(=O)c1ccc(NC2CC2)c([N+](=O)[O-])c1 the results were TRPV1 potentiator -16, TRPV1 ag 1, KCNH2 3.1 inh -17 and KCNH2 WT inh 4.
`COc1ccccc1OCC(=O)Nc1oc(-c2ccccc2)c(-c2ccccc2)c1C#N` gave TRPV1 potentiator 18, TRPV1 ag 7, KCNH2 3.1 inh 4, KCNH2 WT inh 3 and MBNL1-CUG inh 4%.
`Cc1noc(C)c1S(=O)(=O)N(C)C[C@H]1Oc2ccc(NC(=O)NC(C)C)cc2C(=O)N([C@H](C)CO)C[C@@H]1C` gave KCNH2 3.1 inh 16 and KCNH2 WT inh -6.
For Cc1ccc(OCC(O)Cn2c(=N)n(Cc3ccccc3)c3ccccc32)cc1 (configuration not stated) the results were TRPV1 potentiator 2, TRPV1 ag 1, KCNH2 3.1 inh -75*, KCNH2 WT inh -94* and MBNL1-CUG inh -3%.
Screening COc1ccc(NC2CCCN(C(=O)CSc3ccccc3)C2)cc1 (configuration not stated) returned TRPV1 potentiator 2, TRPV1 ag inconclusive, KCNH2 3.1 inh 3, KCNH2 WT inh 5 and MBNL1-CUG inh 1%.
Screening O=C(Nc1ccc(F)c(F)c1)c1cc(S(=O)(=O)N2CCN(c3ccccn3)CC2)ccc1F returned TRPV1 potentiator 0, TRPV1 ag 2, KCNH2 3.1 inh -78*, KCNH2 WT inh -30 and MBNL1-CUG inh -8%.
CCOC(=O)c1sc2ncn(CC(=O)NCC3CCCO3)c(=O)c2c1C (configuration not stated) was read as TRPV1 potentiator -10, TRPV1 ag 2, KCNH2 3.1 inh -180*, KCNH2 WT inh -4 and MBNL1-CUG inh -7%.
For CC1(C)CC(=O)C=C(NCCN2CCN(C(=S)NC3CCCCC3)CC2)C1 the results were TRPV1 potentiator 22, TRPV1 ag 3, KCNH2 3.1 inh 2 and KCNH2 WT inh 3.
`C=CCc1cccc2cc(C(=O)Nc3cccc(C(=O)O)c3)c(=O)oc12` gave TRPV1 potentiator -2, TRPV1 ag -2, KCNH2 3.1 inh -2, KCNH2 WT inh 6 and MBNL1-CUG inh 6%.
`CSc1ccc(CN2CCC(C(=O)NCc3ccc(C)cc3)CC2)cc1` gave TRPV1 potentiator 17, TRPV1 ag 7, KCNH2 3.1 inh -93* and MBNL1-CUG inh 0%.
For C[C@H](CO)N1C[C@H](C)[C@H](CN(C)C(=O)Cc2ccccc2)OCc2cnnn2CCCC1=O the results were KCNH2 3.1 inh 18 and KCNH2 WT inh -264*.
Screening Cc1ccc(NC2CCCN(C(=O)CCC(=O)c3ccccc3)C2)cc1C (configuration not stated) returned TRPV1 potentiator 4, TRPV1 ag 92*, KCNH2 3.1 inh 6, KCNH2 WT inh -5 and MBNL1-CUG inh 5%.
For NC(=S)N/N=C/c1ccc(-c2ccc([N+](=O)[O-])cc2)o1 the results were TRPV1 potentiator 22, TRPV1 ag -2, KCNH2 3.1 inh -2, KCNH2 WT inh -7 and MBNL1-CUG inh inconclusive.
For Cc1ccc(Nc2nc(N)nc(CN3CCN(Cc4ccc5c(c4)OCO5)CC3)n2)c(C)c1 the results were TRPV1 potentiator 3, TRPV1 ag 3, KCNH2 3.1 inh inconclusive, KCNH2 WT inh 7 and MBNL1-CUG inh -8%.
Screening Cc1cc(NS(=O)(=O)c2ccc(NC(=O)c3ccc(Cl)nc3)cc2)nc(C)n1 returned KCNH2 3.1 inh 7 and KCNH2 WT inh -19.
Cc1ccc2occ(/C=C/C(=O)c3ccccc3O)c(=O)c2c1 was read as TRPV1 potentiator -9, TRPV1 ag 9, KCNH2 3.1 inh 9, KCNH2 WT inh 0 and MBNL1-CUG inh 2%.
`Cc1csc2c(N3CCN(C(=O)Nc4ccc(OC(F)(F)F)cc4)CC3)ncnc12` gave TRPV1 potentiator -3, TRPV1 ag 14, KCNH2 3.1 inh -92*, KCNH2 WT inh 5 and MBNL1-CUG inh -7%.
`O=C(Nc1ccc(N2CCN(C(=O)c3ccccc3)CC2)c(Cl)c1)c1ccc(Br)o1` gave TRPV1 potentiator 5, TRPV1 ag 19, KCNH2 3.1 inh -102*, KCNH2 WT inh -12 and MBNL1-CUG inh 20%.
Screening C=C1C=C(C(F)F)n2ncc(C(=O)Nc3ccc(C(C)CC)cc3)c2N1 (configuration not stated) returned TRPV1 potentiator -1 and TRPV1 ag 1.
Cc1cc(OCc2nc(-c3ccncc3)no2)cc(C)c1Cl was read as TRPV1 potentiator -1, TRPV1 ag 4, KCNH2 3.1 inh 4, KCNH2 WT inh inactive and MBNL1-CUG inh -1%.
`COc1ccc(CC(=O)N2CC(C)CC(C)C2)cc1` (configuration not stated) gave TRPV1 potentiator -16, TRPV1 ag inconclusive, KCNH2 3.1 inh -5, KCNH2 WT inh 4 and MBNL1-CUG inh 1%.
